Where “and” joins values, the source holds several entries; their conditions need not be identical. Equal values may be shown once. Records with an inconclusive call do not appear. Calls of active or inactive are those of the source. Rule for the calls: active = hit-call score of the fitted dose curve at least 0.9, where 1 is the maximum; inconclusive = response in the unintended direction; inactive = score below 0.9.
How the values were obtained:
[1] = target: Estrogen receptor (Homo sapiens) (UniProt P03372); assay: NVS_NR_hER: NovaScreen (NVS) Nuclear Receptor Binding Assay for human Estrogen Receptor (ER) (AID 2283348)
In short: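 Cell-free radioligand binding with protein extracted from MCF7 cells; scintillation counting 18 hours after dosing. Loss of signal versus DMSO baseline read as displacement; primary single-concentration screen at 25 uM in duplicate, actives retested in concentration series.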

[2] = target: Estrogen receptor (Homo sapiens) (UniProt P03372); assay: OT_ER_ERaERa_1440: Odyssey Thera (OT) 24-hour HEK293T Protein-Complementation Assay for Estrogen Receptor-alpha/-alpha Homodimer (AID 2283349);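 note: hits raise fluorescence above DMSO for agonists and antagonists alike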
In short: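 Readout is the rise in mean fluorescence from reporter fragment complementation when ERα LBD (aa 310-547) units dimerize in HEK293T cells. Measured 24 h after dosing and analysed as increase over DMSO control.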

[3] = target: Estrogen receptor (Homo sapiens) (UniProt P03372); assay: OT_ER_ERaERa_0480: Odyssey Thera (OT) 8-hour HEK293T Protein-Complementation Assay for Estrogen Receptor-alpha/-alpha Homodimer (AID 2283351);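 note: rise in fluorescence from reassembled reporter fragments on ERα LBD homodimer in nucleus or whole cell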
In short: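 HEK293T cells stably expressing the human ERα ligand-binding domain (aa 310-547) as a homodimer PCA were dosed with compound for 8 h. Gain of fluorescence intensity versus DMSO vehicle was read by laser scanning cytometry.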

[4] = target: T1, Estrogen receptor (Homo sapiens) + Estrogen receptor beta (Homo sapiens) (UniProt P03372+Q92731); assay: OT_ER_ERaERb_1440: Odyssey Thera (OT) 24-hour HEK293T Protein-Complementation Assay for Estrogen Receptor-alpha/-beta Homodimer (AID 2283356);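 note: heteromer of ER alpha and ER beta binding domains; hits raise reporter fluorescence and both agonists and antagonists give an increase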
In short: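 Heterodimerisation of ERα (aa 310-547) and ERβ (aa 263-489) ligand binding domains was tracked as fluorescence gain in stably transfected HEK293T cells following 24 h dosing, normalised to DMSO controls.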

[5] = target: Estrogen receptor beta (Homo sapiens) (UniProt Q92731); assay: OT_ER_ERbERb_0480: Odyssey Thera (OT) 8-hour HEK293T Protein-Complementation Assay for Estrogen Receptor-beta/-beta Homodimer (AID 2283357);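 note: active means signal gain over DMSO baseline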
In short: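 Readout: increase in mean fluorescence intensity (nucleus for agonists; nucleus plus cytoplasm for antagonists) relative to DMSO, from a reporter-fragment complementation of human ER-beta LBD homodimer in HEK293T cells dosed 8 hours.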

[6] = target: Androgen Receptor/SRC-1 Co-activator, AR (gene 367) (UniProt P10275); assay: OT_AR_ARSRC1_0960: Odyssey Thera (OT) 16-hour HEK293T Protein-Complementation Assay for Androgen Receptor/SRC-1 Co-activator (AID 2283353);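 note: actives raise the signal above DMSO so potency reflects increased AR and SRC-1 complex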
In short: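 HEK293T cells stably expressing AR and SRC-1 fused to split Venus YFP fragments via (Gly4Ser)2 linkers were dosed for 16 h. Nuclear/cytoplasmic fluorescence ratio at 488 nm, ≥400 cells per image, fitted for gain of signal versus DMSO.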

[7] = target: Androgen Receptor/SRC-1 Co-activator, AR (gene 367) (UniProt P10275); assay: OT_AR_ARSRC1_0480: Odyssey Thera (OT) 8-hour HEK293T Protein-Complementation Assay for Androgen Receptor/SRC-1 Co-activator (AID 2283354);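 note: hits raise the complementation signal above DMSO so AC50 marks enhancers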
In short: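 HEK293T cells stably expressing AR and SRC-1 fused to split Venus YFP fragments via (Gly4Ser)2 linkers were read 8 h after compound dosing. Complementation was imaged at 488 and 635nm, and nuclear/cytoplasmic fluorescence ratio (488nm) was taken over ≥400 cells; gain-of-signal versus DMSO.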

[8] = target: T1, Estrogen receptor (Homo sapiens) + Estrogen receptor beta (Homo sapiens); assay: OT_ER_ERaERb_0480: Odyssey Thera (OT) 8-hour HEK293T Protein-Complementation Assay for Estrogen Receptor-alpha/-beta Heterodimer (AID 2283352)
In short: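 Increase in mean fluorescence intensity, measured by laser scanning plate cytometry, reported ER-alpha/ER-beta LBD complementation in HEK293T cells after 8 h chemical exposure. DMSO served as baseline; basal signal is low, punctate and cytoplasmic.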

[9] = target: rat Mineralocorticoid Receptor (MR), Nr3c2 (gene 25672) (UniProt P22199); assay: NVS_NR_rMR: NovaScreen (NVS) Nuclear Receptor Binding Assay for rat Mineralocorticoid Receptor (MR) (AID 2283355)
In short: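 Cell-free radioligand binding to MR in adrenalectomized rat brain supernatant, scintillation counted 24 h after dosing. Loss of signal versus DMSO baseline marks displacement. Primary screen in duplicate at 25 uM; actives retested as concentration series.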

[10] = target: Retinoic acid receptor alpha (Homo sapiens) (UniProt P10276); assay: NVS_NR_hRAR_Antagonist: NovaScreen (NVS) Nuclear Receptor Binding Assay for human Retinoic Acid Alpha Receptor Antagonism (RAR) (AID 2283358)
Procedure: NVS_NR_hRAR_Antagonist is a biochemical, single-readout assay that uses extracted gene-proteins in a cell-free assay. Measurements were taken 2 hours after chemical dosing in a 384-well plate.NVS_NR_hRAR_Antagonist is one of one assay component(s) measured or calculated from the NVS_NR_hRAR_Antagonist assay. It is designed to make measurements of fluorescent resonance energy transfer, a form of binding reporter, as detected with fluorescent resonance energy transfer signals by Time-Resolved Fluorescence Resonance Energy Transfer (TR-FRET) technology.Data from the assay component NVS_NR_hRAR_Antagonist was analyzed into 1 assay endpoint. This assay endpoint, NVS_NR_hRAR_Antagonist, was analyzed in the positive analysis fitting direction relative to DMSO as the negative control and baseline of activity. Using a type of binding reporter, loss-of-signal activity can be used to understand changes in the binding as they relate to the gene RARA. Furthermore, this assay endpoint can be referred to as a primary readout, because the performed assay has only produced 1 assay endpoint. To generalize the intended target to other relatable targets, this assay endpoint is annotated to the nuclear receptor intended target family, where the subfamily is non-steroidal.
Binding assays used specific radioligands (tritiated, iodinated) with non-radioactive competitive displacement ligands in agonist or antagonist protocols (as indicated) and various reference compounds and inhibitors to titrate specific binding to receptors and transporters. Most enzyme assays (CYPs, kinases, phosphatases, proteases, HDACs) used recombinant protein and specific substrates (fluorescence mostly, some colorimetric and radioactive) and inhibitors, followed by a biochemical separation of substrate and product. All assays for the biochemical HTS were initially run in duplicate at a single concentration (10 uM for CYP450 assays and 25 uM for all others). […] Each assay was run with positive and negative controls, and concurrent controls on every plate. The follow-up (secondary) screen tested active chemical-pairs in concentration series, as well as a few additional assays not tested in the primary screen, some selected negative inactives, and several cases re-run in the concentration series for confirmatory purposes.

Estrogen receptor beta (Homo sapiens), sequence (Q92731 whole entry, looked up, the tested form may be a part): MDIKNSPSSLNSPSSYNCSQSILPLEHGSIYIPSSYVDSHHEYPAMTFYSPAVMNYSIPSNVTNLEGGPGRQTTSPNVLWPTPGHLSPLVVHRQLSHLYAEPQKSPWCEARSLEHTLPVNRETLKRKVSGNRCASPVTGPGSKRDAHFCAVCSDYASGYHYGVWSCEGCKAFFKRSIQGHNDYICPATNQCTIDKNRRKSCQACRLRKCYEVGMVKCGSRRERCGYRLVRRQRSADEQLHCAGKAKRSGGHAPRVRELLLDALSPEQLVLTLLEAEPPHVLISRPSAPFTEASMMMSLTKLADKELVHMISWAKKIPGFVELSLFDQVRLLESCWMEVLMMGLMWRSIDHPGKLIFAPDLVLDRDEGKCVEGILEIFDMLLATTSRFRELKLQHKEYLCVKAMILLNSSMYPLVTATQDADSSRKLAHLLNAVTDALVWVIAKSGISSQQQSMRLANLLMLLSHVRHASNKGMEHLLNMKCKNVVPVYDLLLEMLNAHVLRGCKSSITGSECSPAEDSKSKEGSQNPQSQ
Retinoic acid receptor alpha (Homo sapiens), sequence (P10276 whole entry, looked up): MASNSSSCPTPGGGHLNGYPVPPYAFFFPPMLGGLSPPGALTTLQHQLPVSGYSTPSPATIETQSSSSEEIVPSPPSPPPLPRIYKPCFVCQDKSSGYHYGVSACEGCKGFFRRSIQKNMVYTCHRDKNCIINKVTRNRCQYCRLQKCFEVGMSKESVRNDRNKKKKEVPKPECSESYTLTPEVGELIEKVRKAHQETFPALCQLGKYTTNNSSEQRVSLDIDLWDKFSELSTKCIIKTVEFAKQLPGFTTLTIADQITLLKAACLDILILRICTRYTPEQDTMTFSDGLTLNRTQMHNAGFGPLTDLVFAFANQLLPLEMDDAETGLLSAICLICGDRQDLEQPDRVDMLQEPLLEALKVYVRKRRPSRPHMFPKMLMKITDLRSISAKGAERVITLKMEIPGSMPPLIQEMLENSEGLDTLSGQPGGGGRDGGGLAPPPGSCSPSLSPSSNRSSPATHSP
Estrogen receptor (Homo sapiens), sequence (P03372 whole entry, looked up, the tested form may be a part): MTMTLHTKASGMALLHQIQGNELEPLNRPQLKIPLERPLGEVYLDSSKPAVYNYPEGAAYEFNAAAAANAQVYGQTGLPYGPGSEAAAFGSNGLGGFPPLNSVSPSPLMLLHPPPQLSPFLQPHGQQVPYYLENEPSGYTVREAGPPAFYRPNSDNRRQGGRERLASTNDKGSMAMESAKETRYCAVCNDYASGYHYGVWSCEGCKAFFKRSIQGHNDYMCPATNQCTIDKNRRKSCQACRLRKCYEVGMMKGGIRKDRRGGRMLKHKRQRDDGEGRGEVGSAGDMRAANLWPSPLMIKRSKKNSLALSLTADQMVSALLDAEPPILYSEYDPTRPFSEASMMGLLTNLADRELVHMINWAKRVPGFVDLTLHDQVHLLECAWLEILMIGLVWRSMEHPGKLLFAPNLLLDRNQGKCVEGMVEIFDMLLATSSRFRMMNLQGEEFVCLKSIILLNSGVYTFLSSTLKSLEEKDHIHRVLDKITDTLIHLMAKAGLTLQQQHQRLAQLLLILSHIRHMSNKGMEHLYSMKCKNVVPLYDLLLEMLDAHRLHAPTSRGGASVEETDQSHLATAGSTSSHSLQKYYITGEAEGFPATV
T1 sequence (P03372 whole entry, looked up, the tested form may be a part): as above
T1 sequence (Q92731 whole entry, looked up, the tested form may be a part): as the sequence (Q92731 whole entry, looked up, the tested form may be a part) above
Androgen Receptor/SRC-1 Co-activator, AR (gene 367), sequence (P10275 whole entry, looked up, the tested form may be a part): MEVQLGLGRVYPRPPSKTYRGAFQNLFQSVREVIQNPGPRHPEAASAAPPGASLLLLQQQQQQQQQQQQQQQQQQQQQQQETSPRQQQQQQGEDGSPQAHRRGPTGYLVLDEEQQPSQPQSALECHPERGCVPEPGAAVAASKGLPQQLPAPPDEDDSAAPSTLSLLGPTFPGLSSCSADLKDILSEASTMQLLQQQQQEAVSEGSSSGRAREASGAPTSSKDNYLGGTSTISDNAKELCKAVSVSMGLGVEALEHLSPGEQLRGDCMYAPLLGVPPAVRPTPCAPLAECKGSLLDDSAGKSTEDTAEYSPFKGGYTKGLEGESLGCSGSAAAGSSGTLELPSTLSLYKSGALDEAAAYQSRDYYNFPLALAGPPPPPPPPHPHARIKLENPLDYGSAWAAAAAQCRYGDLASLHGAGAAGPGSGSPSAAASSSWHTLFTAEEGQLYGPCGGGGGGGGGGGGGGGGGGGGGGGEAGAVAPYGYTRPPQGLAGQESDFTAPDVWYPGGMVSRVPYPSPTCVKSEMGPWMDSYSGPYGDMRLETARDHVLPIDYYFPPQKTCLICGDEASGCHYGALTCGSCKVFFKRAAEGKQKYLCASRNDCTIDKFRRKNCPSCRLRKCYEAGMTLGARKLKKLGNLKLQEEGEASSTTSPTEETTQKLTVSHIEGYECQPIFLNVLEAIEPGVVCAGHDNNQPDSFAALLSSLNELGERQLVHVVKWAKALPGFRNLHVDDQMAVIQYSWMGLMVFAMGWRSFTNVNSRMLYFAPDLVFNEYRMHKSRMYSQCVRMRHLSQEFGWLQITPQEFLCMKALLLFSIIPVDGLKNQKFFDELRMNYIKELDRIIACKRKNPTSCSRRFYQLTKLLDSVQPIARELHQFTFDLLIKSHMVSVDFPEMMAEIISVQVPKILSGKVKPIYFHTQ
rat Mineralocorticoid Receptor (MR), Nr3c2 (gene 25672), sequence (P22199 whole entry, looked up): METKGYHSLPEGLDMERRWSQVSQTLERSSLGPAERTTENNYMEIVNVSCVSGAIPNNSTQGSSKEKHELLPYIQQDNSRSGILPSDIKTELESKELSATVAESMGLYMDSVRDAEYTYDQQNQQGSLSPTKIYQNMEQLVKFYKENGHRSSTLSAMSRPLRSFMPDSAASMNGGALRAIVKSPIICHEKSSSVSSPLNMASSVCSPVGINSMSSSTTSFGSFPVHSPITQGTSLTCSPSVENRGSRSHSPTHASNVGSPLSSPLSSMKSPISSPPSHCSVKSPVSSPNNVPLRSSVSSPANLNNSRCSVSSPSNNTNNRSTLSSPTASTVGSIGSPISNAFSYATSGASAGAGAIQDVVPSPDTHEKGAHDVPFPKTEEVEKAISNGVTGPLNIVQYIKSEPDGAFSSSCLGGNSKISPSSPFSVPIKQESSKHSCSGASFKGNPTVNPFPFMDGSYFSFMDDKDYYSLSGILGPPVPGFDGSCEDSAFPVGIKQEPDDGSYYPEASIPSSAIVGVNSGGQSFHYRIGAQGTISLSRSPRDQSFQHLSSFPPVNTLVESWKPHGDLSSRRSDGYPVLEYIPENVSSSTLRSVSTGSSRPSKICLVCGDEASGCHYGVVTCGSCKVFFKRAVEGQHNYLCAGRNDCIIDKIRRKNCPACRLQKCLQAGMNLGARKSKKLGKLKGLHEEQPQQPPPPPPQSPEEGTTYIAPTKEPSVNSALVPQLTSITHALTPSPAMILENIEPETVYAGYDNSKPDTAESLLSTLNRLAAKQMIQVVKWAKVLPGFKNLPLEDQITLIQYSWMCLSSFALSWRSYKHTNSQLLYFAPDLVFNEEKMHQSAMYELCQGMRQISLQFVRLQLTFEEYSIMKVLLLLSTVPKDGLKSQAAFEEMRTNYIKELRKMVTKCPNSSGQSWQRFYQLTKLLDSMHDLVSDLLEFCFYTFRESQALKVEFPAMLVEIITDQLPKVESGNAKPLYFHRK

Compound: CCCCCCCCCCCC[N+](C)(C)CCCCCCCCCCCC
- AC50 [1]: 46.8 µM (active)

Compound: CCCCCC(C)OC(=O)COc1ccc(Cl)c2cccnc12 (stereo not drawn)
- outcome [1]: inactive
- outcome [2]: inactive
- outcome [3]: inactive

Compound: Cc1cc(Cc2cc(C)cc(C(C)(C)C)c2O)c(O)c(C(C)(C)C)c1
- outcome [1]: inactive
- outcome [2]: inactive
- outcome [3]: inactive
- outcome [4]: inactive
- outcome [5]: inactive

Compound: NNc1nc(-c2ccc([N+](=O)[O-])cc2)cs1
- outcome [1]: inactive

Compound: NC(=NCCCCCCN=C(N)/N=C(\N)Nc1ccc(Cl)cc1)/N=C(\N)Nc1ccc(Cl)cc1
- AC50 [1]: 9.07 µM (active) and 13.5 µM (active) and 19.2 µM (active)
- outcome [2]: inactive
- outcome [3]: inactive
- AC50 [6]: 9.58 µM (active)
- outcome [7]: inactive

Compound: CC1=CC(=O)c2ccccc2C1=O
- outcome [1]: inactive

Compound: O=C(Nc1cccc([N+](=O)[O-])c1)c1cc2ccccc2cc1O
- outcome [1]: inactive

Compound: Oc1ccc(Cc2ccccc2O)cc1
- outcome [1]: inactive

Compound: Nc1cc(Cl)c(-c2cc(Cl)c(N)cc2Cl)cc1Cl
- AC50 [1]: 0.0384 µM (active)

Compound: C=CC(=O)OCC(CO)(COCC(COC(=O)C=C)(COC(=O)C=C)COC(=O)C=C)COC(=O)C=C
- outcome [1]: inactive

Compound: CCOC(=O)c1nc(C(Cl)(Cl)Cl)n(-c2ccc(Cl)cc2Cl)n1
- outcome [1]: inactive

Compound: CCc1ccccc1O
- outcome [1]: inactive
- outcome [2]: inactive
- outcome [3]: inactive
- outcome [8]: inactive
- outcome [4]: inactive
- outcome [5]: inactive

Compound: CCCCCCc1ccc(N)cc1
- outcome [1]: inactive
- outcome [2]: inactive
- AC50 [3]: 67.3 µM (active)
- AC50 [8]: 30.1 µM (active)
- outcome [6]: inactive
- outcome [7]: inactive
- AC50 [4]: 21.4 µM (active)
- AC50 [5]: 50 µM (active)

Compound: NCc1cccc(CN)c1
- outcome [1]: inactive
- outcome [2]: inactive
- outcome [3]: inactive
- outcome [8]: inactive
- outcome [4]: inactive
- outcome [5]: inactive

Compound: O=C(Nc1ccc(Cl)c(Cl)c1)c1cc(Cl)cc(Cl)c1O
- AC50 [1]: 25 µM (active)

Compound: C=CC(C)(CCC=C(C)C)OC(C)=O (stereo not drawn)
- AC50 [1]: 6.92 µM (active)
- outcome [2]: inactive
- outcome [3]: inactive

Compound: NCCN
- outcome [2]: inactive
- outcome [3]: inactive

Compound: C[C@]12CC[C@@H]3c4ccc(O)cc4CC[C@H]3[C@@H]1CC[C@@H]2OC(=O)CCC1CCCC1
- AC50 [1]: 0.00446 µM (active)

Compound: c1ccc(CNc2ncnc3c2ncn3C2CCCCO2)cc1 (stereo not drawn)
- outcome [1]: inactive

Compound: O=C(c1cc(O)c(O)c(O)c1)c1ccc(O)c(O)c1O
- outcome [1]: inactive

Compound: CCCCCCOC(=O)c1ccc(O)cc1
- AC50 [1]: 5.86 µM (active)

Compound: CN(Cc1cnc2nc(N)nc(N)c2n1)c1ccc(C(=O)N[C@@H](CCC(=O)O)C(=O)O)cc1
- outcome [2]: inactive
- outcome [3]: inactive
- outcome [8]: inactive
- outcome [6]: inactive
- outcome [7]: inactive
- outcome [9]: inactive
- outcome [4]: inactive

Compound: N=C(N)c1ccc(OCCCCCOc2ccc(C(=N)N)cc2)cc1
- outcome [1]: inactive
- outcome [2]: inactive
- outcome [3]: inactive

Compound: CCCCCCCCCCCCCC[n+]1ccccc1
- outcome [1]: inactive

Compound: O=C1Cc2ccccc2N1c1c(Cl)cccc1Cl
- outcome [1]: inactive

Compound: Oc1c(Cl)cc(Cl)cc1Sc1cc(Cl)cc(Cl)c1O
- outcome [1]: inactive

Compound: O=C(c1ccccc1)c1ccccc1
- outcome [6]: inactive
- outcome [7]: inactive

Compound: Cc1cc(C(=C2C=CC(=Nc3ccc(S(=O)(=O)O)cc3)C=C2)c2ccc(Nc3ccc(S(=O)(=O)O)cc3)cc2)cc(S(=O)(=O)O)c1N
- outcome [2]: inactive
- outcome [3]: inactive
- outcome [8]: inactive
- outcome [6]: inactive
- outcome [7]: inactive
- outcome [4]: inactive
- outcome [5]: inactive

Compound: O=C1NS(=O)(=O)c2ccccc21
- outcome [5]: inactive
- outcome [10]: inactive

Compound: CCCCCCCCCCCC
- AC50 [10]: 3.51 µM (active)

Compound: CCCCCCCCCCCCOC(=O)c1cc(O)c(O)c(O)c1
- AC50 [2]: 11.9 µM (active)
- outcome [3]: inactive
- AC50 [8]: 11.9 µM (active)
- AC50 [4]: 11.9 µM (active)
- outcome [5]: inactive
- AC50 [10]: 36.9 µM (active)

Compound: CN(C)CCOC(c1ccccc1)c1ccccc1
- outcome [2]: inactive
- outcome [3]: inactive
- outcome [8]: inactive
- outcome [6]: inactive
- outcome [7]: inactive
- outcome [4]: inactive

Compound: CCCCCCC(C)(C)C(=O)O
- outcome [2]: inactive
- outcome [3]: inactive
- outcome [8]: inactive
- outcome [6]: inactive
- outcome [7]: inactive
- outcome [4]: inactive
- outcome [5]: inactive

Compound: CCCCCCCCCCCC(=O)O
- outcome [5]: inactive

Compound: O=C(O)c1cccc(C(=O)O)n1
- outcome [2]: inactive
- outcome [3]: inactive
- outcome [8]: inactive
- outcome [4]: inactive

Compound: O=C(CCCN1CCC(O)(c2ccc(Cl)cc2)CC1)c1ccc(F)cc1
- outcome [5]: inactive

Compound: Cc1[nH]nc2c1N=C(c1ccccc1Cl)c1cc([N+](=O)[O-])ccc1N2
- outcome [5]: inactive

Compound: CCCCCCCCCCCCCCC
- outcome [5]: inactive

Compound: CC(=O)Nc1ccc(O)cc1
- outcome [6]: inactive
- outcome [7]: inactive
- outcome [5]: inactive

Compound: CCCCc1oc2ccccc2c1C(=O)c1cc(I)c(OCCN(CC)CC)c(I)c1
- outcome [2]: inactive
- outcome [3]: inactive
- outcome [8]: inactive
- outcome [5]: inactive

Compound: O=S(=O)(O)c1ccccc1
- outcome [5]: inactive

Compound: COc1cc([N+](=O)[O-])ccc1N
- outcome [2]: inactive
- outcome [3]: inactive
- outcome [8]: inactive
- outcome [6]: inactive
- outcome [7]: inactive
- outcome [4]: inactive
- outcome [5]: inactive
